Assay outcomes: PubChem, NMMLSC
RGS16-Gao – modulates binding between human RGS16 and Galphao. bead-based flow cytometry RGS16-Galphao binding, fluorescence; actives lie on both sides. binding response (% of control), % at 10 µM. 220,000 tested, 0.38% active;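 note: Galphao activated by GDP with aluminum fluoride before binding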
GSH fluor – compound fluoresces at 488/530 nm on GSH beads; GSH beads flow cytometry, compound fluorescence 488/530 nm; active compounds read high; fluorescence (KMESF) at 10 µM; 190,000 tested, 0.25% active; in the data active = fluorescence above about 89;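 note: glutathione beads carrying GST-tagged Bcl family fusion proteins plus one bare bead set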
RGS8-Gao reg – regulators of human RGS8-Galphao interaction | P09471 | multiplexed bead flow cytometry, RGS8-Galphao binding; actives lie on both sides | response (percent of control binding), % at 10 µM | 220,000 tested, 0.34% active | AID 1423; in the data active = response below about 60% or above about 140%; inactive = in between;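 note: Galphao activated as the GDP aluminium fluoride complex binding bead-coupled RGS8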
Target sequence (P09471 whole entry, looked up): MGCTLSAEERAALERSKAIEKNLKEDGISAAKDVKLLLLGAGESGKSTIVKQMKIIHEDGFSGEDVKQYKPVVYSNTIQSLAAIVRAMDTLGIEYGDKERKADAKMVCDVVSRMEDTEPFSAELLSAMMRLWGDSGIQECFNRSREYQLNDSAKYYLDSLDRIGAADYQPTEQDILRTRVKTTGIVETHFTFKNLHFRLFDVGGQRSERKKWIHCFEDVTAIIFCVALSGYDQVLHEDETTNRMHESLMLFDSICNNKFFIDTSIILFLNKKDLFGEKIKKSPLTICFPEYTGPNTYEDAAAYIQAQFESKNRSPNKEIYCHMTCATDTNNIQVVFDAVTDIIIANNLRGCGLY
Avidin fluor – avidin bead compound fluorescence profile | fluorescence (KMESF) at 10 µM | AID 1775 | 220,000 tested, 0.38% active | Avidin beads, compound fluorescence 488/530 nm, flow cytometry; active compounds read high; in the data active = fluorescence above about 47
RGS4-Gao reg – modulates binding of RGS4 to human Galphao | binding response (% of control), % at 10 µM | AID 1415 | P09471 | Multiplexed bead flow cytometry; actives lie on both sides | 220,000 tested, 0.33% active; in the data active = binding response below about 49% or above about 150%; inactive = in between;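 note: fluorescent Galphao activated with aluminum fluoride binding bead-coupled RGS4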
RGS7-Gao reg – modulates binding of RGS7 to human Galphao; P09471; Multiplexed bead flow cytometry; actives lie on both sides; binding response (% of control), % at 10 µM; 220,000 tested, 0.35% active; AID 1439; in the data active = binding response below about 49% or above about 150%; inconclusive = no clear call, values can overlap the other calls; inactive = in between;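 note: fluorescent Galphao held in activated GDP-AlF4 state binding bead-coupled RGS7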
RGS4-Gao HTS – modulates binding between human RGS4 and Galphao | shares compounds with RGS16-Gao | multiplexed bead flow cytometry, RGS–Galpha-o binding | RGS4–Galpha-o binding response, % at 10 µM | 1,600 tested, 99% active;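 note: fluorescently labeled Galpha-o bound to GDP with aluminium fluoride binding biotinylated RGS beads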
Biotin-avidin – counter-screen: compounds disrupting biotin binding to avidin beads | 1,700 tested, under 10 active | shares compounds with RGS16-Gao | streptavidin beads, fluorescein-biotin binding, flow cytometry | inhibition, % at 10 µM;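 active = inhibition above 50%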;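 note: median green fluorescence of gated singlet beads compared with DMSO control wells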
RGS8-Gao confirm – confirmation of regulators of human RGS8-Galphao interaction. 1,700 tested, 3% active. binding response (% of control), % at 10 µM. bead-based flow cytometry RGS8-Galphao binding, fluorescence; actives lie on both sides. AID 1836. shares compounds with RGS16-Gao; in the data active = binding response below about 72% or above about 130%; inactive = in between;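 note: Galphao activated as GDP AlF4 complex before binding bead RGS8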
RGS7-Gao confirm – confirmation of regulators of human RGS7-Galphao interaction | shares compounds with RGS16-Gao | bead-based flow cytometry RGS7-Galphao binding; actives lie on both sides | response (percent of control binding), % at 10 µM | 1,700 tested, 7.8% active | AID 1837; in the data active = response below about 75% or above about 130%; inactive = in between;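 note: fluorescent Galphao activated with GDP and aluminum fluoride binding bead-coupled RGS7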
RGS16-Gao conf – RGS16-Galphao interaction regulation, single point confirmation. shares compounds with RGS16-Gao. bead-based flow cytometry, RGS16-Galphao binding; actives lie on both sides. response (% of control binding), % at 10 µM. 1,700 tested, 4% active; in the data active = response below about 74% or above about 130%; inactive = in between;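 note: Galphao activated as the GDP aluminium fluoride complex binding bead-coupled RGS16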
RGS4-Gao single – confirmation of regulators of human RGS4-Galphao interaction | AID 1840 | shares compounds with RGS16-Gao | 1,700 tested, 4% active | binding response (% of control), % at 10 µM | RGS4-Galphao binding, multiplexed bead flow cytometry; actives lie on both sides; in the data active = binding response below about 74% or above about 130%; inactive = in between
RGS19-Gao conf – RGS19-Galphao interaction regulation, single point confirmation; shares compounds with RGS16-Gao; bead-based flow cytometry RGS19-Galphao binding; actives lie on both sides; response (percent of control binding), % at 10 µM; 1,700 tested, 5% active; AID 1841; in the data active = response below about 50% or above about 160%; inactive = in between
Hits are given with their value; 0 = inactive; ? = inconclusive; - = not tested or not shown; [ ] = remark or other dose. Most compounds without a hit are left out; they make up all but 1.2% or so of the library. Unless noted, the rule behind the calls is not given here.

SMILES	RGS16-Gao	GSH fluor	RGS8-Gao reg	Avidin fluor	RGS4-Gao reg	RGS7-Gao reg	others
COCCCNC(=O)CSC1=Nc2ccccc2C2=NC(c3ccccc3)C(=O)N12 (stereo not given)	0	0	0	69	0	0
Cc1ccc(-c2c[n+](CC(=O)OCc3ccccc3)c3n2CCC3)cc1	7.7	0	12.7	0	11.9	9.5	Biotin-avidin=0;RGS8-Gao confirm=0;RGS7-Gao confirm=0;RGS16-Gao conf=0;RGS4-Gao single=0;RGS19-Gao conf=0
Oc1ccc(N2CCN(C(c3cccnc3)c3nnnn3Cc3ccccc3)CC2)cc1 (stereo not given)	-26	0	8.1	0	-26	-9.4	Biotin-avidin=0;RGS8-Gao confirm=0;RGS7-Gao confirm=0;RGS16-Gao conf=0;RGS4-Gao single=0;RGS19-Gao conf=0
CC(Sc1ncnc2ccccc12)C(=O)Nc1ccc2c(c1)OCO2 (stereo not given)	-	0	-	-	-	-	Biotin-avidin=0;RGS8-Gao confirm=0;RGS7-Gao confirm=0;RGS16-Gao conf=0;RGS4-Gao single=0;RGS19-Gao conf=0
NC(=O)c1ccc(OCC(F)(F)F)nc1	0	-	0	0	0	?
CN(C)c1nnc(-c2ccc(Cl)cc2)o1	0	0	0	0	0	0
N#C/C(=C/c1ccc(N2CCOCC2)o1)C(=O)Nc1ccccc1	0	0	0	55	159.0[activator]	198.2[activator]	Biotin-avidin=0;RGS8-Gao confirm=0;RGS7-Gao confirm=0;RGS16-Gao conf=0;RGS4-Gao single=0;RGS19-Gao conf=0
C=CCn1c(C(CCC(C)C)CC(C)(C)O)n[nH]c1=S (stereo not given)	0	0	0	0	0	0
Cc1cc(C)c(NS(=O)(=O)c2ccc(NC(=O)/C=C/C(=O)O)cc2)c(C)c1	1.1	0	12.0	0	9.7	-0.2	Biotin-avidin=0;RGS8-Gao confirm=0;RGS7-Gao confirm=0;RGS16-Gao conf=0;RGS4-Gao single=0;RGS19-Gao conf=0
O=C(NCCSCc1ccc(Cl)cc1Cl)c1ccc(CN2CCOCC2)cc1	-10	0	13	0	-21	-2.0	Biotin-avidin=0;RGS8-Gao confirm=0;RGS7-Gao confirm=0;RGS16-Gao conf=0;RGS4-Gao single=0;RGS19-Gao conf=0
O=C(CN1CCN(c2ccccc2O)CC1)NCCCc1ccccc1	0	0	0	0	0	0
COc1ccc(NC(=S)N2CCN(C(c3ccccc3)c3ccccc3)CC2)cc1OC	185.1[activator]	0	0	0	0	0	RGS4-Gao HTS=105.2;Biotin-avidin=0;RGS8-Gao confirm=0;RGS7-Gao confirm=0;RGS16-Gao conf=0;RGS4-Gao single=0;RGS19-Gao conf=0
COc1cc(CC(NC(C)=O)C(=O)NC2CCN(C(=O)c3cc(OC)c(OC)c(OC)c3)CC2)cc(OC)c1 (stereo not given)	0	0	141[activator]	0	0	0	RGS4-Gao HTS=110;Biotin-avidin=0;RGS8-Gao confirm=0;RGS7-Gao confirm=0;RGS16-Gao conf=0;RGS4-Gao single=0;RGS19-Gao conf=0
CC1CC(OCC(O)C[N+]2(C)CCOCC2)CC(C)(C)C1 (stereo not given)	17	0	30	0	22	21	Biotin-avidin=0;RGS8-Gao confirm=0;RGS7-Gao confirm=0;RGS16-Gao conf=0;RGS4-Gao single=0;RGS19-Gao conf=0
FC(F)(F)c1nnc2ccc(N3CCCCCC3)nn12	-	0	173[activator]	0	0	0	RGS4-Gao HTS=149;Biotin-avidin=0;RGS8-Gao confirm=0;RGS7-Gao confirm=0;RGS16-Gao conf=0;RGS4-Gao single=0;RGS19-Gao conf=0
CC(C)(C)c1ccc(-c2nnc(N)o2)cc1	0	-	0	0	0	?
CNCCCNC(=O)c1ccc(/C=N/O)nc1	0	0	0	0	0	0
Cc1ccccc1/C=C/c1nc2ccccc2c(=O)[nH]1	14	-	42	0	7.3	?	Biotin-avidin=0;RGS8-Gao confirm=0;RGS7-Gao confirm=0;RGS16-Gao conf=0;RGS4-Gao single=0;RGS19-Gao conf=0
O=C1CCC(N2C(=O)c3ccccc3C2=O)C(=O)N1 (stereo not given)	0	0	45.8	0	37.3	22.7	Biotin-avidin=0;RGS8-Gao confirm=0;RGS7-Gao confirm=0;RGS16-Gao conf=0;RGS4-Gao single=0;RGS19-Gao conf=0
CC(C)c1ccc(N(CC(=O)NN=C2CCN(C)CC2)S(=O)(=O)c2ccccc2)cc1	0	0	0	0	0	0
COc1cccc(NC2=Nc3cccc4cccc2c34)c1	0	0	0	0	0	0
